Numbering of substitutions follows the chain as printed.
Experiments:
Test in all cases: yeast three-hybrid, YBZ-1, SC-Leu-His + 0.5 mM 3-AT, 4 days
Details in all cases: tags: N-Gal4 AD-HA kept; label: inside an RPR1-promoter hybrid RNA with tandem MS2 sites; ssRNA
PUM1 PUF domain R5-AYF = PUM1 PUF domain R5-AYF (Homo sapiens, UniProt Q14671 828-1176, C1007A;R1008Y;Q1011F)
In short: (§1)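 A centromeric plasmid in strain YBZ-1 co-expressed Pumilio-1 PUF domain libraries, randomized at the three base-contacting residues of each repeat, with matching RNA elements; the strain carries a LexA–MS2 coat fusion and a HIS3 reporter. After four days on SC-Leu (input) or SC-Leu-His + 0.5 mM 3-AT (selection), the repeat regions were PCR-amplified and Illumina-sequenced. The interaction score is the log change in variant frequency from input to selection, using log2 and a pseudocount of 1 where absent.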

PUM1 PUF domain R8-RYP = PUM1 PUF domain R8-RYP (Homo sapiens, UniProt Q14671 828-1176, N1122R;Q1126P)
In short: as §1

PUM1 PUF domain R6-IYK = target: T1, PUM1 PUF domain R6-IYK (Homo sapiens, UniProt Q14671 828-1176, N1043I;Q1047K)
T1 sequence: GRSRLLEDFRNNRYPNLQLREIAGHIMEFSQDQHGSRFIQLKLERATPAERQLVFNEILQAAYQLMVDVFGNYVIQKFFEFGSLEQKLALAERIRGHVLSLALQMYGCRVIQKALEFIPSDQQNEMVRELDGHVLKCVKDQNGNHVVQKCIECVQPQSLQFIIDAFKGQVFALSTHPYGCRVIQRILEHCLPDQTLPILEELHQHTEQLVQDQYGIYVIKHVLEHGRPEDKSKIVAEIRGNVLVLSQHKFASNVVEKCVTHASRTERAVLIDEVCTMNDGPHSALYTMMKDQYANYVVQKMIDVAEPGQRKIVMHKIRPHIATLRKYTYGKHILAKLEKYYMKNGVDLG
In short: as §1

PUM1 PUF domain R4-PFY = PUM1 PUF domain R4-PFY (Homo sapiens, UniProt Q14671 828-1176, N971P;H972F;Q975Y)
In short: as §1

PUM1 PUF domain R6-GFK = target: T2, PUM1 PUF domain R6-GFK (Homo sapiens, UniProt Q14671 828-1176, N1043G;Y1044F;Q1047K)
T2 sequence: T1 sequence with I216G, Y217F
In short: as §1

PUM1 PUF domain R5-AGD = PUM1 PUF domain R5-AGD (Homo sapiens, UniProt Q14671 828-1176, C1007A;R1008G;Q1011D)
In short: as §1

PUM1 PUF domain R4-WSY = PUM1 PUF domain R4-WSY (Homo sapiens, UniProt Q14671 828-1176, N971W;H972S;Q975Y)
In short: as §1

PUM1 PUF domain R6-CWS = target: T3, PUM1 PUF domain R6-CWS (Homo sapiens, UniProt Q14671 828-1176, N1043C;Y1044W;Q1047S)
T3 sequence: T1 sequence with I216C, Y217W, K220S
In short: as §1

PUM1 PUF domain R7-RGK = PUM1 PUF domain R7-RGK (Homo sapiens, UniProt Q14671 828-1176, S1079R;N1080G;E1083K)
In short: as §1

PUM1 PUF domain R7-LFG = PUM1 PUF domain R7-LFG (Homo sapiens, UniProt Q14671 828-1176, S1079L;N1080F;E1083G)
In short: as §1

PUM1 PUF domain R7-KPI = PUM1 PUF domain R7-KPI (Homo sapiens, UniProt Q14671 828-1176, S1079K;N1080P;E1083I)
In short: as §1

PUM1 PUF domain R3-TIE = PUM1 PUF domain R3-TIE (Homo sapiens, UniProt Q14671 828-1176, C935T;R936I;Q939E)
In short: as §1

PUM1 PUF domain R5-SQG = PUM1 PUF domain R5-SQG (Homo sapiens, UniProt Q14671 828-1176, C1007S;R1008Q;Q1011G)
In short: as §1

PUM1 PUF domain R5-SMG = PUM1 PUF domain R5-SMG (Homo sapiens, UniProt Q14671 828-1176, C1007S;R1008M;Q1011G)
In short: as §1

PUM1 PUF domain R6-VFY = target: T4, PUM1 PUF domain R6-VFY (Homo sapiens, UniProt Q14671 828-1176, N1043V;Y1044F;Q1047Y)
T4 sequence: T1 sequence with I216V, Y217F, K220Y
In short: as §1

GGCUAGAACUAGUGGAUCCCCCGGCGCCCGGCGGCUCGAGCCCGGGUAAGUGUAAAUAGUCUGCAUGCCGCCGGGCGCCAUGCCUGCAGGUCGACUCUAGAAAACAUG
binding signal (PUM1 PUF domain R5-AYF): 3.62 log2 enrichment (interaction score) | binding signal (PUM1 PUF domain R8-RYP): 4.32 log2 enrichment (interaction score) | binding signal (PUM1 PUF domain R6-IYK): 2.06 log2 enrichment (interaction score) | binding signal (PUM1 PUF domain R4-PFY): 5.35 log2 enrichment (interaction score) | binding signal (PUM1 PUF domain R6-GFK): 2.55 log2 enrichment (interaction score) | binding signal (PUM1 PUF domain R5-AGD): 1.82 log2 enrichment (interaction score) | binding signal (PUM1 PUF domain R4-WSY): 2.29 log2 enrichment (interaction score) | binding signal (PUM1 PUF domain R6-CWS): 3.77 log2 enrichment (interaction score)

GGCUAGAACUAGUGGAUCCCCCGGCGCCCGGCGGCUCGAGCCCGGGUAAGUUUAAAUAGUCUGCAUGCCGCCGGGCGCCAUGCCUGCAGGUCGACUCUAGAAAACAUG
binding signal (PUM1 PUF domain R7-RGK): 6.69 log2 enrichment (interaction score) | binding signal (PUM1 PUF domain R7-LFG): 4.82 log2 enrichment (interaction score)

GGCUAGAACUAGUGGAUCCCCCGGCGCCCGGCGGCUCGAGCCCGGGUAAGUCUAAAUAGUCUGCAUGCCGCCGGGCGCCAUGCCUGCAGGUCGACUCUAGAAAACAUG
binding signal (PUM1 PUF domain R7-RGK): 5.3 log2 enrichment (interaction score) | binding signal (PUM1 PUF domain R7-KPI): 3.61 log2 enrichment (interaction score) | binding signal (PUM1 PUF domain R7-LFG): 3.01 log2 enrichment (interaction score)

GGCUAGAACUAGUGGAUCCCCCGGCGCCCGGCGGCUCGAGCCCGGGUAAGUGUAAGUAGUCUGCAUGCCGCCGGGCGCCAUGCCUGCAGGUCGACUCUAGAAAACAUG
binding signal (PUM1 PUF domain R3-TIE): 4.39 log2 enrichment (interaction score)

GGCUAGAACUAGUGGAUCCCCCGGCGCCCGGCGGCUCGAGCCCGGGUAAGUGUGAAUAGUCUGCAUGCCGCCGGGCGCCAUGCCUGCAGGUCGACUCUAGAAAACAUG
binding signal (PUM1 PUF domain R5-SQG): 3.41 log2 enrichment (interaction score) | binding signal (PUM1 PUF domain R5-AGD): 3.87 log2 enrichment (interaction score) | binding signal (PUM1 PUF domain R5-SMG): 2.11 log2 enrichment (interaction score)

GGCUAGAACUAGUGGAUCCCCCGGCGCCCGGCGGCUCGAGCCCGGGUAAGUGUUAAUAGUCUGCAUGCCGCCGGGCGCCAUGCCUGCAGGUCGACUCUAGAAAACAUG
binding signal (PUM1 PUF domain R5-SQG): 0.27 log2 enrichment (interaction score) | binding signal (PUM1 PUF domain R5-SMG): 0.67 log2 enrichment (interaction score)

GGCUAGAACUAGUGGAUCCCCCGGCGCCCGGCGGCUCGAGCCCGGGUAAGCGUAAAUAGUCUGCAUGCCGCCGGGCGCCAUGCCUGCAGGUCGACUCUAGAAAACAUG
binding signal (PUM1 PUF domain R8-RYP): 6.03 log2 enrichment (interaction score)

GGCUAGAACUAGUGGAUCCCCCGGCGCCCGGCGGCUCGAGCCCGGGUAAGUGUAUAUAGUCUGCAUGCCGCCGGGCGCCAUGCCUGCAGGUCGACUCUAGAAAACAUG
binding signal (PUM1 PUF domain R4-PFY): 3.71 log2 enrichment (interaction score) | binding signal (PUM1 PUF domain R4-WSY): 3.41 log2 enrichment (interaction score)

GGCUAGAACUAGUGGAUCCCCCGGCGCCCGGCGGCUCGAGCCCGGGUAAGUGAAAAUAGUCUGCAUGCCGCCGGGCGCCAUGCCUGCAGGUCGACUCUAGAAAACAUG
binding signal (PUM1 PUF domain R6-CWS): 5.26 log2 enrichment (interaction score) | binding signal (PUM1 PUF domain R6-VFY): 6.28 log2 enrichment (interaction score)

From article PMC8384837, “Expanding the binding specificity for RNA recognition by a PUF domain”
